PubChem BioAssay (NCATS)
Where “and” joins values, the source holds several entries; their conditions need not be identical. Equal values may be shown once. Results filed as inconclusive are left out. A number with no mark means an inactive call. Calls of active or inactive are those of the source. Calls come from the whole dose curve; as a rule, active = well fitted inhibition curve with a large enough effect; inconclusive = small, poorly fitted or top-dose-only effect; inactive = flat fitted curve, though single readings scatter.

Columns and labels:
CRL-7250 [1] = assay: Cytotoxic Profiling of Annotated Libraries Using Quantitative High-Throughput Screening (AID 1296008); settings: Five cell lines viability, CellTiter-Glo ATP luminescence, 48-72 h; max response: stronger effect = lower value; note: potency is the fitted concentration of half-maximal effect; for max response: % is set by controls: 0 for no effect and ±100 for the full control effect
Method in brief: (§1)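 Cells exposed to compounds for 48 or 72 hr at 37 degrees Celsius. Viability read as ATP-coupled luminescence with CellTiter-Glo after 10 min at room temperature.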

HEK293 = assay: as above; settings: Five cell lines viability, CellTiter-Glo ATP luminescence, 48-72 h; max response: stronger effect = lower value
Method in brief: as §1

HaCat [2] = assay: as above; settings: Five cell lines viability, CellTiter-Glo ATP luminescence, 48-72 h; max response: stronger effect = lower value
Method in brief: as §1

KB-3-1 = assay: as above; settings: Five cell lines viability, CellTiter-Glo ATP luminescence, 48-72 h; max response: stronger effect = lower value
Method in brief: as §1

NIH3T3 = assay: as above; settings: Five cell lines viability, CellTiter-Glo ATP luminescence, 48-72 h; max response: stronger effect = lower value
Method in brief: as §1

TAB165 = assay: qHTS profiling for inhibitors of Plasmodium falciparum proliferation (AID 504749);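 note: 0% = DMSO vehicle and full inhibition = artemisinin control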; settings: P. falciparum in erythrocytes, SYBR Green DNA, 72 h; series mostly up to 28.7 µM
Method in brief: (§2)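 Readout was DNA-dye fluorescence from lysed cultures, ex 485/em 535 nm. Parasitized red cells had grown 72 h with compound; data scaled between 0.29 uM artemisinin and DMSO wells and corrected using vehicle-only plates.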

W2 = assay: as above; settings: P. falciparum in erythrocytes, SYBR Green DNA, 72 h; series mostly up to 28.7 µM
Method in brief: as §2

CRL-7250 [3] = assay: qHTS assay to identify novel small-molecules to repurpose for Merkel cell carcinoma treatment (AID 1296009); settings: MCC and control cell lines, CellTiter-Glo viability, 72 h; at 44.8 µM (top of the series) unless noted
Method in brief: (§3)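 Cells were incubated with compound for 72 hr at 37 degree celsius before CellTiter-Glo addition. Luminescence was normalized with no-cell wells as full cytotoxicity and DMSO as baseline.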

HACAT [4] = assay: as above; settings: MCC and control cell lines, CellTiter-Glo viability, 72 h; at 44.8 µM (top of the series) unless noted
Method in brief: as §3

HEK293T = assay: as above; settings: MCC and control cell lines, CellTiter-Glo viability, 72 h; at 44.8 µM (top of the series)
Method in brief: as §3
Note: nearly all actives have a fitted effect of over 60% in size.

With `O=C(O)CCCCCCNC1c2ccccc2CCc2ccccc21` the max response (CRL-7250 [1]) was -2%, the max response (HEK293) was 2.21% and the max response (HaCat [2]) was 0.465%. It also gave a max response (KB-3-1) of 7.47% and a max response (NIH3T3) of 1.62%.

For `NC(=O)OCCCc1ccccc1`, the Potency (TAB165) was “inactive”, the Potency (W2) was “inactive” and the outcome (CRL-7250 [1]) was “inactive”. The max response (HEK293) was 3.07%, the outcome (HaCat [2]) was “inactive” and the max response (KB-3-1) was -19.1%. The outcome (NIH3T3) was “inactive”, the outcome (CRL-7250 [3]) was “inactive” and the outcome (HACAT [4]) was “inactive”.

With `COc1ccc(OC)c(CC(C)N)c1` (centres undefined) the max response (CRL-7250 [1]) was -3.68%, the max response (HEK293) was -0.178% and the outcome (HaCat [2]) was “inactive”. The max response (KB-3-1) was -0.889%, the max response (NIH3T3) was -6.71% and the outcome (HACAT [4]) was “inactive [at 92 µM]”.

`C[C@H]1CNCCc2ccc(Cl)cc21` was tested, and the outcome (CRL-7250 [1]) was “inactive”, the outcome (HEK293) was “inactive” and the max response (HaCat [2]) was 2.82%. For the same compound, the max response (KB-3-1) was -14.3%, the outcome (NIH3T3) was “inactive” and the outcome (CRL-7250 [3]) was “inactive”. For the same compound, the outcome (HEK293T) was “inactive”.

Compound `CCC1(c2cccc(O)c2)CCCCN(C)C1` (centres undefined) has a max response (CRL-7250 [1]) of -9.91%, a max response (HEK293) of -2.39% and a max response (HaCat [2]) of -5.66%. For the same compound, the max response (KB-3-1) was 24.1% and the max response (NIH3T3) was 2.43%.

`C[C@@H]1C[C@@H]([C@H](O)CC2CC(=O)NC(=O)C2)C(=O)[C@@H](C)C1` was tested, and the Potency (CRL-7250 [1]) was 1.33 µM (active) and 833 nM (active), the Potency (HEK293) was 469 nM (active) and the Potency (HaCat [2]) was 2.35 µM (active). The Potency (KB-3-1) was 3.66 µM (active) and 1.48 µM (active) and the Potency (NIH3T3) was 473 nM (active) and 235 nM (active).

In the case of `CN1C[C@@H](NS(=O)(=O)N(C)C)C[C@@H]2c3cccc4c3c(cn4C)C[C@H]21`, the outcome (CRL-7250 [1]) is reported as “inactive”, the max response (HEK293) is reported as -5.36% and the outcome (HaCat [2]) is reported as “inactive”. The max response (KB-3-1) was -6.93%, the max response (NIH3T3) was -4.54% and the outcome (CRL-7250 [3]) was “inactive”. For the same compound, the outcome (HACAT [4]) was “inactive”.

For `NC(=O)CN1CCCC1=O`, the Potency (TAB165) was “inactive”, the Potency (W2) was “inactive” and the outcome (CRL-7250 [1]) was “inactive”. The outcome (HEK293) was “inactive”, the outcome (HaCat [2]) was “inactive” and the max response (KB-3-1) was 4.93%. For the same compound, the max response (NIH3T3) was -0.768%, the outcome (CRL-7250 [3]) was “inactive” and the outcome (HACAT [4]) was “inactive”. For the same compound, the outcome (HEK293T) was “inactive”.
